According to PubChem BioAssay (EPA / NIEHS):
Where “and” joins values, the source holds several entries; their conditions need not be identical. Equal entries are not always repeated. Calls of active or inactive are those of the source. The calls were made as follows: active = hit-call score of the fitted dose curve at least 0.9, where 1 is the maximum; inactive = score below 0.9.

Assay: BSK_LPS_SRB: Viability Assessment in the BioMAP Diversity Plus: LPS Assay (AID 2283079);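 also: measured one day after compound addition; fitted in both directions against DMSO so loss or gain of signal counts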
Details: primary human HUVEC with PBMC
Method: BSK_LPS is a cell-based, multiplexed-readout assay that uses umbilical vein endothelium and peripheral blood mononuclear cells, a human vascular primary cell co-culture, with measurements taken at 24 hours after chemical dosing in a 96-well plate.BSK_LPS_SRB is an assay component measured in the BSK_LPS assay. It measures 0.1% sulforhodamine related to cell death using Sulforhodamine staining technology.Data from the assay component BSK_LPS_SRB was analyzed into 1 assay endpoint. This assay endpoint, BSK_LPS_SRB, was analyzed with bidirectional fitting relative to DMSO as the negative control and baseline of activity. Using a type of viability reporter, gain or loss-of-signal activity can be used to understand changes in the signaling. Furthermore, this assay endpoint can be referred to as a primary readout, because this assay has produced multiple assay endpoints where this one serves a signaling function. To generalize the intended target to other relatable targets, this assay endpoint is annotated to the cell morphology intended target family, where the subfamily is cell conformation.
The levels of cell surface (or secreted, indicated by the prefix "s") biomarker endpoints were measured by ELISA. Overt cytotoxicity to cells in confluent adherent cultures (all systems other than the BT system) was assessed by measuring total protein levels using sulforhodamine B (SRB) staining in parallel cultures at the time of biomarker measurements, indicated as SRB endpoints. For proliferation assays for adherent cell types, individual cell types are cultured at sub-confluence and relative cell numbers quantified by SRB staining at time points optimized for each system (48 h: 3C and CASM3C systems; 72 h: BT and HDF3CGF systems; 96 h: SAg system). SRB was performed by staining cells with 0.1% SRB after fixation with 10% TCA and reading wells at 560 nm.Viability and proliferation of PBMC (T cells) was quantified by Alamar Blue reduction for the SAg and BT systems. For PBMC viability (referred to as PBMC Cytotoxicity within the assay endpoint names), cells were plated (75,000/well in a 96-well plate) and then chemical samples added for 1 h before addition of activators, SEB and TSST-1 (20 ng/mL final concentration each). Cells were incubated for 90 h. Then, Alamar Blue (20 uL/well) (Invitrogen, Cat DAL1100) was added for 6 h, and the plates were read with a fluorescence microplate reader at 546/580 nm (excitation/emission). For PBMC proliferation, cells were plated and activated as above but incubated for only 16 h prior to addition of Alamar Blue. Plates were read after 6 h.

SMILES | outcome | AC50
Nc1nc(N)nc(NC2CC2)n1 | inactive | –
CCOP(=S)(OCC)Oc1ccc([N+](=O)[O-])cc1 | inactive | –
CCOP(=S)(Oc1cnc(C(C)(C)C)nc1)OC(C)C (stereo not given) | – | 30.3 µM (active)
Cc1cc(C2CC2)nc(Nc2ccccc2)n1 | – | 24.7 µM (active)
C[N+]1(C)CCCCC1 | inactive | –
CC1(C(=O)Nc2ccc(O)c(Cl)c2Cl)CCCCC1 | inactive | –
CSc1nc(NC(C)C)nc(NC(C)C)n1 | inactive | –
CCCCOC(=O)c1ccccc1C(=O)O | inactive | –
O=c1ccc(=O)[nH][nH]1 | inactive | –
CNC(=O)ON=C(C)SC | inactive | –
CCCSP(=O)(OCC)Oc1ccc(Br)cc1Cl (stereo not given) | inactive | –
COP(=O)(NC(C)=O)SC (stereo not given) | inactive | –
CC(C1CC1)C(O)(Cn1cncn1)c1ccc(Cl)cc1 (stereo not given) | inactive | –
CCCOc1nn(C(=O)NS(=O)(=O)c2ccccc2C(=O)OC)c(=O)n1C | inactive | –
CC(Oc1cccc(Cl)c1)C(=O)O (stereo not given) | inactive | –
CNC(=O)Oc1cccc2c1OC(C)(C)O2 | inactive | –
CCC(=NOC/C=C/Cl)C1=C(O)CC(C2CCOCC2)CC1=O (stereo not given) | inactive | –
CCCSP(=O)(OCC)SCCC | inactive | –
CCOP(=O)(OCC)Oc1cc(C)nc(C(C)C)n1 | inactive | –
CCc1cccc(C)c1N(C(=O)CCl)C(C)COC (stereo not given) | inactive | –

SMILES | outcome | AC50
CN(C)[C@@H]1C(=O)C(C(N)=O)=C(O)[C@@]2(O)C(=O)C3=C(O)c4c(O)cccc4[C@@](C)(O)[C@H]3[C@H](O)[C@@H]12 | inactive | –
N#CSCSC#N | – | 5.37 µM (active)
Nc1c(Cl)cc([N+](=O)[O-])cc1Cl | inactive | –
CCOP(=S)(OCC)Oc1ccc2c(C)c(Cl)c(=O)oc2c1 | inactive | –
CCOP(=S)(OCC)Oc1cc(C)nc(C(C)C)n1 | inactive | –
COc1cc(OC)nc(Sc2cccc(Cl)c2C(=O)O)n1 | inactive | –
CCOP(=O)(SC(C)CC)N1CCSC1=O (stereo not given) | inactive | –
COP(=O)(OC)C(O)C(Cl)(Cl)Cl (stereo not given) | inactive | –
O=[N+]([O-])c1cc(C(F)(F)F)c(Cl)c([N+](=O)[O-])c1Nc1ncc(C(F)(F)F)cc1Cl | – | 2 µM (active) and 3.96 µM (active)
CCOP(=O)(NC(C)C)Oc1ccc(SC)c(C)c1 (stereo not given) | inactive | –
COP(=O)(OC)SCn1c(=O)oc2cc(Cl)cnc21 | – | 20 µM (active)
CC[C@H](C)[C@H]1O[C@]2(C=C[C@@H]1C)C[C@@H]1C[C@@H](C/C=C(\C)[C@@H](O[C@H]3C[C@H](OC)[C@@H](O[C@H]4C[C@H](OC)[C@@H](NC)[C@H](C)O4)[C@H](C)O3)[C@@H](C)/C=C/C=C3\CO[C@@H]4[C@H](O)C(C)=C[C@@H](C(=O)O1)[C@]34O)O2 | – | 5.52 µM (active)
CCOP(=S)(OCC)SCCSCC | inactive | –
S=C1NCCN1 | inactive | –
CCCCSP(=O)(SCCCC)SCCCC | – | 16 µM (active)
CN1COCN(Cc2cnc(Cl)s2)C1=N[N+](=O)[O-] | inactive | –
CNC(=O)ON=C(SC)C(=O)N(C)C | inactive | –
C=C(C)[C@H]1Cc2c(ccc3c2O[C@@H]2COc4cc(OC)c(OC)cc4[C@@H]2C3=O)O1 | – | 10.9 µM (active)
CCNc1nc(Cl)nc(NC(C)(C)C#N)n1 | inactive | –
CC(C)=CC1C(C(=O)OCN2C(=O)C3=C(CCCC3)C2=O)C1(C)C (stereo not given) | inactive | –
